Measurements from the supplement of paper PMC10849652.
Of roughly 7,900 targets only a part is listed; those with a hit were picked by preference. About 0.6% of all pairs of compound and target were hits.

Legend:
Test in all cases: log2 fold change, soluble protein after heating vs DMSO (PISA); higher = thermal stabilisation; K562 cells, 10 uM, 30 min; active = over 0.2 and 3.5 SD of the protein, either way, in both replicates (recomputed)
[1] = compound: C1=CC=C(C=C1)[C@H](COC2=CC3=C(C=C2)NC(=O)N3)NC(=O)C4=CC=CN(C4=O)CC5=CC(=C(C=C5)F)F
Outline: (§1)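 Values are thermal stability changes relative to control samples and are taken from duplicates. They are stated as log2 fold changes. Before quantification by TMTpro 16plex LC-MS/MS with equalised channel sums, K562 cells at 2×10^6 cells/mL were treated with 10 μM compound for 30 min, heated in aliquots for 3 min across 48°C-58°C, pooled, extracted in PBS with 0.5% NP-40 at 4°C, and centrifuged at 21,000xg for 90 min to give the soluble supernatant.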

[2] = compound: CC1=C(SC2=C1C(=N[C@H](C3=NN=C(N32)C)CC(=O)N)C4=CC=C(C=C4)Cl)C
Outline: as §1

[3] = compound: CC1=C2C(=CC=C1)N=C(N(C2=O)C3=CC=CC=C3C)CN4C=NC5=C(N=CN=C54)N
Outline: as §1

[4] = compound: Cc1sc2c(c1C)C(c1ccc(Cl)cc1)=N[C@@H](CC(=O)OC(C)(C)C)c1nnc(C)n1-2
Outline: as §1

[5] = compound: c1ccc([C@@H]2C[C@H]2NC2CCNCC2)cc1
Outline: as §1

Measured: log2 fold change

NUDT21 (UniProt O43809)
UniProt O43809, sequence (O43809 whole entry, looked up): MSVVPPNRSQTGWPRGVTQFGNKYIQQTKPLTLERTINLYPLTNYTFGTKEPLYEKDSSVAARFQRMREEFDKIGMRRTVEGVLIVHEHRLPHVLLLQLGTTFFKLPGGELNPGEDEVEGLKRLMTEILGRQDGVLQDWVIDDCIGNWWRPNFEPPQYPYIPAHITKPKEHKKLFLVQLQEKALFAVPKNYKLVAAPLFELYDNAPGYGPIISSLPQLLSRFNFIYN
inactive: [1] 0.013 | [2] 0.021 | [3] 0.011 | [4] -0.01 | [5] 0.001

MRPS9 (UniProt P82933)
inactive: [1] -0.001 | [2] 0.008 | [3] -0.025 | [4] 0.034 | [5] 0.025

NSDHL (UniProt Q15738)
inactive: [1] 0.029 | [2] 0.047 | [3] 0.019 | [4] 0 | [5] -0.034

NDUFB1 (UniProt O75438)
UniProt O75438, sequence (O75438 whole entry, looked up): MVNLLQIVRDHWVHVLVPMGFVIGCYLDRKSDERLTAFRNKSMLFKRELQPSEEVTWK
inactive: [1] -0.004 | [2] -0.059 | [3] -0.056 | [4] -0.138 | [5] 0.055

PAK1 isoform 2 (UniProt Q13153)
UniProt Q13153, sequence (Q13153 whole entry, looked up): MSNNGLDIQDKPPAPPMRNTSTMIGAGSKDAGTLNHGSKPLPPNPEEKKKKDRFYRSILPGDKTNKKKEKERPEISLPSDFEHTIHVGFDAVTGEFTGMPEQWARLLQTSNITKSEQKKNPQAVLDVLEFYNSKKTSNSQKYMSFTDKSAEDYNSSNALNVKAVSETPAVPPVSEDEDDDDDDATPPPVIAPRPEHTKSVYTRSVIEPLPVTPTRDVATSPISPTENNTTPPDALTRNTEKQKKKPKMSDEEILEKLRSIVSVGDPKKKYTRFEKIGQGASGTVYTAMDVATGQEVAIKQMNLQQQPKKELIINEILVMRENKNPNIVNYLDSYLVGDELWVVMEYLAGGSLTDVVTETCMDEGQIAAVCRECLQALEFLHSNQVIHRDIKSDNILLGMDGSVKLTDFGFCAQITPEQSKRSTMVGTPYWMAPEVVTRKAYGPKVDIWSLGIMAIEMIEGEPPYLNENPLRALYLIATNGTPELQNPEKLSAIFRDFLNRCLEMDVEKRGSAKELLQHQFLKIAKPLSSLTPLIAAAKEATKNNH
inactive: [1] -0.152 | [2] 0.097 | [3] -0.113 | [4] -0.02 | [5] -0.092

MRPS16 (UniProt Q9Y3D3)
inactive: [1] -0.006 | [2] -0.033 | [3] -0.009 | [4] 0.014 | [5] -0.074

NNMT (UniProt P40261)
UniProt P40261, sequence (P40261 whole entry, looked up): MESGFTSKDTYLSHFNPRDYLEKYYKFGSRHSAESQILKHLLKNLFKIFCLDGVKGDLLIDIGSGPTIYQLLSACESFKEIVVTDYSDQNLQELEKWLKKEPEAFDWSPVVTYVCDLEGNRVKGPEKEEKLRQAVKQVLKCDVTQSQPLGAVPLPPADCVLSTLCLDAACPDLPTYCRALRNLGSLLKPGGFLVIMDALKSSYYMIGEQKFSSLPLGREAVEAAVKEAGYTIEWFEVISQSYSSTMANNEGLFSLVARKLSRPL
inactive: [1] 0.021 | [2] 0.051 | [3] 0.078 | [4] -0.009 | [5] -0.055

MRPL50 (UniProt Q8N5N7)
inactive: [1] 0.11 | [2] 0.01 | [3] -0.079 | [4] -0.022 | [5] -0.05

OGFOD2 (UniProt Q6N063)
inactive: [1] 0.124 | [2] 0.097 | [3] 0.024 | [4] 0.091 | [5] 0.053

NGLY1 (UniProt Q96IV0)
inactive: [1] -0.084 | [2] 0.01 | [3] 0.114 | [4] 0.014 | [5] -0.046

MT-ND4 (UniProt P03905)
UniProt P03905, sequence (P03905 whole entry, looked up): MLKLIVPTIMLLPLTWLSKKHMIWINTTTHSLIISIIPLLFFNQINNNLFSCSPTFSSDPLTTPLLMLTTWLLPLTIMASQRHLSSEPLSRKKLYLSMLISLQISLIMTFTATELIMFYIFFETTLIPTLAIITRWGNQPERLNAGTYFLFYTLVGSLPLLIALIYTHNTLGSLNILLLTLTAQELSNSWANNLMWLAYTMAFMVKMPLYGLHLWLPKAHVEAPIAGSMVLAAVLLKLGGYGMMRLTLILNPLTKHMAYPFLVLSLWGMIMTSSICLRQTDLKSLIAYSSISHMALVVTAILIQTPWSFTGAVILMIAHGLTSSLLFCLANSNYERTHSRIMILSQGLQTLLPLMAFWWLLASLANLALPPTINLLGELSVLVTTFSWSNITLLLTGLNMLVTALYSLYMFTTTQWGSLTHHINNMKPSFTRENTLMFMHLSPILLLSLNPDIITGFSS
inactive: [1] -0.124 | [2] -0.017 | [3] -0.045 | [4] -0.057 | [5] 0.036

NCL (UniProt P19338)
inactive: [1] 0.158 | [2] -0.365 | [3] -0.299 | [4] 0.227 | [5] 0

MRPS27 isoform 2 (UniProt Q92552)
inactive: [1] -0.063 | [2] 0.04 | [3] 0.01 | [4] 0.035 | [5] -0.059

NOS1AP (UniProt O75052)
inactive: [1] -0.109 | [2] 0.025 | [3] 0.362 | [4] -0.141 | [5] -0.178

NCAPD2 (UniProt Q15021)
inactive: [1] -0.078 | [2] 0.04 | [3] 0.044 | [4] 0.016 | [5] 0.007

MRPS31 (UniProt Q92665)
inactive: [1] -0.042 | [2] 0.028 | [3] 0.021 | [4] 0.044 | [5] -0.031

NSUN2 (UniProt Q08J23)
inactive: [1] -0.019 | [2] 0.023 | [3] 0.003 | [4] 0 | [5] 0.003

NISCH (UniProt Q9Y2I1)
inactive: [1] 0.044 | [2] -0.02 | [3] 0.036 | [4] 0.044 | [5] -0.044

MRPS22 (UniProt P82650)
inactive: [1] -0.016 | [2] 0.05 | [3] -0.037 | [4] 0.087 | [5] -0.063

NFATC2IP (UniProt Q8NCF5)
UniProt Q8NCF5, sequence (Q8NCF5 whole entry, looked up): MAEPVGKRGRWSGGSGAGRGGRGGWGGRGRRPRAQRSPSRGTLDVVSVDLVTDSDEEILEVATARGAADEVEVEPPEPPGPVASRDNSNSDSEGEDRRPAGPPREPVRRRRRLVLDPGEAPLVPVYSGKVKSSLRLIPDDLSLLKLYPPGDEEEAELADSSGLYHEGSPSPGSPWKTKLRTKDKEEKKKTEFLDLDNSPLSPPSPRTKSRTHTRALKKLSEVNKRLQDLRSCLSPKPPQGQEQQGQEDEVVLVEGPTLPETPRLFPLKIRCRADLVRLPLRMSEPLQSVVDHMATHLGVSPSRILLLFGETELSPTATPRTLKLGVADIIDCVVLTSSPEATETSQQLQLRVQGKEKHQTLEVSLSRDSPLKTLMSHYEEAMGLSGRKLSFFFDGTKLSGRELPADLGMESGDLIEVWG
inactive: [1] -0.051 | [2] 0.18 | [3] 0.039 | [4] -0.088 | [5] 0.156

NTMT1 (UniProt Q9BV86)
UniProt Q9BV86, sequence (Q9BV86 whole entry, looked up): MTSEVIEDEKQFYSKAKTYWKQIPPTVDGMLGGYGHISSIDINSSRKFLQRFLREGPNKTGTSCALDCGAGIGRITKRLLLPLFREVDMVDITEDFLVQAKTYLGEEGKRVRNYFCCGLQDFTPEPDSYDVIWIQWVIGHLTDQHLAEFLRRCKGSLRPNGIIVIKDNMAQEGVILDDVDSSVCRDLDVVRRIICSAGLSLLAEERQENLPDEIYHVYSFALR
inactive: [1] 0.001 | [2] 0.034 | [3] 0.079 | [4] -0.118 | [5] -0.049

MRPS21 (UniProt P82921)
inactive: [1] -0.238 | [2] 0.032 | [3] 0.013 | [4] 0.116 | [5] -0.016

NT5DC1 (UniProt Q5TFE4)
UniProt Q5TFE4, sequence (Q5TFE4 whole entry, looked up): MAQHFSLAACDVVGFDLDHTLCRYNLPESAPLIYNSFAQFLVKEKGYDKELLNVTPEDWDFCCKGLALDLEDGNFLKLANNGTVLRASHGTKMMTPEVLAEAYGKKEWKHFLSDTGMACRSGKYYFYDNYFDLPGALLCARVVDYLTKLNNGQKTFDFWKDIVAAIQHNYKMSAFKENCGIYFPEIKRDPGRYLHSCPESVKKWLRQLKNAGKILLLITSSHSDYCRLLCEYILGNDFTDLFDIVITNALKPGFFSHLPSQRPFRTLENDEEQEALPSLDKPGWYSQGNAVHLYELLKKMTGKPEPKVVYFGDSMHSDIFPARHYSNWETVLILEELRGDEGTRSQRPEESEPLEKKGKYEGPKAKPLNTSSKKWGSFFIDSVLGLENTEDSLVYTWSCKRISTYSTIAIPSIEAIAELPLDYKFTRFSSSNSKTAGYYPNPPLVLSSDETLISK
inactive: [1] -0.036 | [2] 0.075 | [3] 0.006 | [4] 0.021 | [5] 0.011

NAA38 isoform 2 (UniProt Q9BRA0)
UniProt Q9BRA0, sequence (Q9BRA0 whole entry, looked up): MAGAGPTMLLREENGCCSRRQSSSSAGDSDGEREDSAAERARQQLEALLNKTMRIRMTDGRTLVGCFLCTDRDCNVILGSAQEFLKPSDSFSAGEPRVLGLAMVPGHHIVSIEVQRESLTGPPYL
inactive: [1] 0.038 | [2] 0.057 | [3] -0.013 | [4] -0.029 | [5] -0.124

PACS1 (UniProt Q6VY07)
UniProt Q6VY07, sequence (Q6VY07 whole entry, looked up): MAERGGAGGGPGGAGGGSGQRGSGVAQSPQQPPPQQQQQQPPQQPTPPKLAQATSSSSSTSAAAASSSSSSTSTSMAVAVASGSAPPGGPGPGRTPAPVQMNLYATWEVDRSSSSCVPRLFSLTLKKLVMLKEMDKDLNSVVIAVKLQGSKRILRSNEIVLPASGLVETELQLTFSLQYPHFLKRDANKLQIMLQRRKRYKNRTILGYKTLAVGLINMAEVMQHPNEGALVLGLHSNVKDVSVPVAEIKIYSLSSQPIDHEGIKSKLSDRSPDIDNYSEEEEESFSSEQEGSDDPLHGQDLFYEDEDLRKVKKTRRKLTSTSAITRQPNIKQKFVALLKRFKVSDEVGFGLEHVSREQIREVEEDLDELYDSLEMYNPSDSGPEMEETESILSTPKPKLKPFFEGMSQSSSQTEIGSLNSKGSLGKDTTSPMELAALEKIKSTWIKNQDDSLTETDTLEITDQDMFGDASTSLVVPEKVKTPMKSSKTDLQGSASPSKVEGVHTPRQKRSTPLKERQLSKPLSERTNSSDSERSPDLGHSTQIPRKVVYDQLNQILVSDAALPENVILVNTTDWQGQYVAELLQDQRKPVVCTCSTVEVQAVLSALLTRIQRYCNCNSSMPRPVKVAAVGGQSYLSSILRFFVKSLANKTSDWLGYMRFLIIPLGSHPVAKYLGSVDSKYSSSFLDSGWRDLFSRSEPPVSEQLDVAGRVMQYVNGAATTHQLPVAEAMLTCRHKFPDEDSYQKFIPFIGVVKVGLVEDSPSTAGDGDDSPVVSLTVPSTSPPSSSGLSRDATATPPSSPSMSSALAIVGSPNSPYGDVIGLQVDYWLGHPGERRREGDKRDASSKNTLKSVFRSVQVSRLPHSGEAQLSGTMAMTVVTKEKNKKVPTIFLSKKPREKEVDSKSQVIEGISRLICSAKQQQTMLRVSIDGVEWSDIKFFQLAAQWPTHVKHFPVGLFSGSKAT
inactive: [1] -0.02 | [2] 0.042 | [3] 0.033 | [4] 0.002 | [5] -0.014

NRDC isoform 2 (UniProt O43847)
inactive: [1] -0.058 | [2] 0.04 | [3] 0.037 | [4] -0.023 | [5] 0

NECTIN2 (UniProt Q92692)
inactive: [1] 0.017 | [2] 0.031 | [3] -0.019 | [4] -0.009 | [5] -0.012

MRPS25 (UniProt P82663)
inactive: [1] -0.002 | [2] -0.05 | [3] -0.067 | [4] 0.059 | [5] 0.014

NDUFB8 (UniProt O95169)
UniProt O95169, sequence (O95169 whole entry, looked up): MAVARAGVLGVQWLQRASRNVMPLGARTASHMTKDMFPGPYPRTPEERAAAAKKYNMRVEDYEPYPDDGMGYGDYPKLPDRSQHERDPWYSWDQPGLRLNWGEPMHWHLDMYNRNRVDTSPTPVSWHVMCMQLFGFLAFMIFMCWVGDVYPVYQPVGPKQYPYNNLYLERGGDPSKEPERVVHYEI
inactive: [1] 0.049 | [2] 0.045 | [3] 0.02 | [4] -0.002 | [5] 0.089

NIBAN1 (UniProt Q9BZQ8)
UniProt Q9BZQ8, sequence (Q9BZQ8 whole entry, looked up): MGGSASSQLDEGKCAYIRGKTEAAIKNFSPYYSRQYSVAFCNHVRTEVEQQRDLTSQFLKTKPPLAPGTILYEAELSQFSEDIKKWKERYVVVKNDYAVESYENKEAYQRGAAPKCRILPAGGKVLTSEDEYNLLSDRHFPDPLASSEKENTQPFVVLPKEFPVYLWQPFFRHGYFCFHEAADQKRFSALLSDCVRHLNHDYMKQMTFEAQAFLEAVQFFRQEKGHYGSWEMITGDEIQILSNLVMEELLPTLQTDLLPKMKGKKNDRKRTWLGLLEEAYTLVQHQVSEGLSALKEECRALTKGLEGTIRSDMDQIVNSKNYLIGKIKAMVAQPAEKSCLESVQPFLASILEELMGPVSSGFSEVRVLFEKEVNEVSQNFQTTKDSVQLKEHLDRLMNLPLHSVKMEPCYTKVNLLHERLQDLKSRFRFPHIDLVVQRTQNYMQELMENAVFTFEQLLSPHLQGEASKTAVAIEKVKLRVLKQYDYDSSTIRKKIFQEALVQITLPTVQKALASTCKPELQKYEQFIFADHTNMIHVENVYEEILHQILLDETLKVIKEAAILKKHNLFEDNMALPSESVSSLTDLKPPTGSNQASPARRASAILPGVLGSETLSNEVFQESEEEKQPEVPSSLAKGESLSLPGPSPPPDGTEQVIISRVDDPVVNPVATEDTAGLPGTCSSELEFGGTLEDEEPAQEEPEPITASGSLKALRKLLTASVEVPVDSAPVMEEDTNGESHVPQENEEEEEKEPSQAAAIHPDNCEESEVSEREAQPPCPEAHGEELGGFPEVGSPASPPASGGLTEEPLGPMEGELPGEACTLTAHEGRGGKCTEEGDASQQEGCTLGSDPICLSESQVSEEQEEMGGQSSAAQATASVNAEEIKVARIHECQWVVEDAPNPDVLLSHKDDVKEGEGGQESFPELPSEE
inactive: [1] -0.017 | [2] 0.015 | [3] 0.056 | [4] 0.028 | [5] 0.03

NIPSNAP3B (UniProt Q9BS92)
inactive: [1] 0.045 | [2] -0.031 | [3] 0.017 | [4] -0.021 | [5] 0.099

MRPS10 (UniProt P82664)
inactive: [1] -0.019 | [2] -0.102 | [3] 0.065 | [4] 0.132 | [5] 0.025
